Results from PubChem BioAssay AID720706 (Broad Institute, 2013).
Among all 350,000 compounds or so, about 5,500 (1.6%) were called active.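 How the source made its calls: active means significant combined selectivity score with lowered wild-type GFP, culture density cut under 30%, mutant RFP and density less affected; inactive means any of these conditions unmet.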 Only a selection was taken, and actives are over-represented in it overall.

experiment: GFP drop in mixed WT/humanized-ribosome E. coli culture – GFP/RFP fluorescence, OD600, single point, bacterial rRNA inhibitor project, primary screen (AID 720706); conditions: E. coli WT GFP vs humanized-ribosome RFP mutants, 24 h; GFP signal change (wild-type ribosome): stronger effect = lower value, DMSO median 0, no signal -100; OD600 change: measured here: OD600 growth, DMSO median 0, no signal -100; RFP signal change: measured here: RFP humanized mutant strains, DMSO median 0, no signal -100, concentration not given here

| SMILES | GFP signal change (wild-type ribosome) | OD600 change | RFP signal change |
| --- | --- | --- | --- |
| COc1ccc2c3c(n(C)c2c1)[C@@H](CO)N(C(=O)c1cccnc1)CC31CCN(C(=O)c2cccnc2)CC1 | 2.76% (inactive) | 15.2% | -2.73% |
| C[C@@H]1CN([C@H](C)CO)C(=O)Cc2cc(NC(=O)Cn3cnnn3)ccc2O[C@@H]1CN(C)S(=O)(=O)c1ccc(F)cc1 | 4.41% (inactive) | -2.05% | 0.611% |
| COc1ccc(CCNC(=O)c2cc3sccc3n2C)cc1OC | -23.3% (active) | -13% | -7.3% |
| Cc1noc(C)c1S(=O)(=O)Nc1ccc2c(c1)CC(=O)N([C@@H](C)CO)C[C@H](C)[C@H](CN(C)C(=O)Nc1cccc3ccccc13)O2 | -2.17% (inactive) | -1.79% | 1.2% |
| Cc1nn(-c2ccccc2)c(C)c1/C=C/C(=O)OC(C)C(N)=O (centres undefined) | 0.439% (inactive) | -2.9% | -0.31% |
| COc1ccc(-c2ccc3c(c2)C2CC3CCN2CCC#N)cc1 (centres undefined) | -28.2% (active) | -19.1% | -3.22% |
| Cc1c(CCC(=O)O)c(=O)oc2cc3occ(-c4ccccc4)c3cc12 | -41.8% (active) | -27.4% | -8.24% |
| C[C@H](NC(=O)[C@H]1N[C@H]2c3ccc(-c4ccc(C(=O)N(C)C)cc4)c(=O)n3C[C@H]2[C@@H]1CO)c1ccccc1 | 1.87% (inactive) | 7.26% | -1.73% |
| CN(Cc1ccccc1)C(=O)CSc1nc2ccccc2[nH]1 | -2.78% (inactive) | 2.36% | -0.812% |
| COCC(=O)Nc1ccc2c(c1)[C@H]1C[C@H](CC(=O)NCc3ccccn3)O[C@H](CO)[C@H]1O2 | -0.801% (inactive) | -4.21% | -2.1% |
| O=C(NCc1nnc(SCC(=O)N2CCCCCC2)o1)c1ccc(F)cc1 | 3.73% (inactive) | 9.68% | 2.77% |
| Cc1ccc(CC2S/C(=C(/C#N)C(=O)N3CCOCC3)N(c3ccccc3)C2=O)cc1 (centres undefined) | 7.88% (inactive) | 10.1% | -0.528% |
| C[C@H](CO)N1C[C@H](C)[C@H](CN(C)C(=O)Nc2cccc3ccccc23)OCCCC[C@H](C)Oc2ccc(NC(=O)Nc3ccc4c(c3)OCO4)cc2C1=O | 2.1% (inactive) | 5.33% | -1.79% |
| CCCC#Cc1cnc2c(c1)C(=O)N([C@H](C)CO)C[C@H](C)[C@H](CN(C)S(=O)(=O)c1cn(C)cn1)O2 | 7.7% (inactive) | 7.52% | -1.55% |
| O=C(N/N=C/c1ccc(OCc2ccccc2)cc1)c1ccc(O)cc1 | -18.6% (active) | 6.25% | 7.26% |
| O=C(C1CCOCC1)N1C[C@H]2[C@@H](c3ccccc31)[C@@H](CO)N2Cc1ccccc1 | -1.33% (inactive) | 0.79% | -0.998% |
| O=C(NC(=S)Nc1ncccn1)c1ccccc1Br | -2.07% (inactive) | 4.96% | -3.8% |
| COC(=O)c1cc2c(N)c(C(=O)c3ccc(Cl)cc3)sc2nc1C(OC)OC | 19.9% (inactive) | 8.88% | 2.24% |
